For some of these results: Measured potencies and affinities stand elsewhere.
Experiments:
Set-up in all cases: scale not given: direction of the effect not stated beside the values
[1] = biological target: Protein translocase subunit SecA (Escherichia coli (strain K12)) (UniProt P10408); assay: Assay to Identify E. coli SecA ATPase Inhibitors; assay type: functional; conditions: 30 µM
[2] = biological target: T1, Ubiquitin-activating enzyme e1, putative (Leishmania donovani (strain BPK282A1)) (UniProt E9BSI1); assay: Leishmania donovani Ubiquitin Activating Enzyme (LdE1); assay type: functional; conditions: 30 µM
T1 sequence (whole entry): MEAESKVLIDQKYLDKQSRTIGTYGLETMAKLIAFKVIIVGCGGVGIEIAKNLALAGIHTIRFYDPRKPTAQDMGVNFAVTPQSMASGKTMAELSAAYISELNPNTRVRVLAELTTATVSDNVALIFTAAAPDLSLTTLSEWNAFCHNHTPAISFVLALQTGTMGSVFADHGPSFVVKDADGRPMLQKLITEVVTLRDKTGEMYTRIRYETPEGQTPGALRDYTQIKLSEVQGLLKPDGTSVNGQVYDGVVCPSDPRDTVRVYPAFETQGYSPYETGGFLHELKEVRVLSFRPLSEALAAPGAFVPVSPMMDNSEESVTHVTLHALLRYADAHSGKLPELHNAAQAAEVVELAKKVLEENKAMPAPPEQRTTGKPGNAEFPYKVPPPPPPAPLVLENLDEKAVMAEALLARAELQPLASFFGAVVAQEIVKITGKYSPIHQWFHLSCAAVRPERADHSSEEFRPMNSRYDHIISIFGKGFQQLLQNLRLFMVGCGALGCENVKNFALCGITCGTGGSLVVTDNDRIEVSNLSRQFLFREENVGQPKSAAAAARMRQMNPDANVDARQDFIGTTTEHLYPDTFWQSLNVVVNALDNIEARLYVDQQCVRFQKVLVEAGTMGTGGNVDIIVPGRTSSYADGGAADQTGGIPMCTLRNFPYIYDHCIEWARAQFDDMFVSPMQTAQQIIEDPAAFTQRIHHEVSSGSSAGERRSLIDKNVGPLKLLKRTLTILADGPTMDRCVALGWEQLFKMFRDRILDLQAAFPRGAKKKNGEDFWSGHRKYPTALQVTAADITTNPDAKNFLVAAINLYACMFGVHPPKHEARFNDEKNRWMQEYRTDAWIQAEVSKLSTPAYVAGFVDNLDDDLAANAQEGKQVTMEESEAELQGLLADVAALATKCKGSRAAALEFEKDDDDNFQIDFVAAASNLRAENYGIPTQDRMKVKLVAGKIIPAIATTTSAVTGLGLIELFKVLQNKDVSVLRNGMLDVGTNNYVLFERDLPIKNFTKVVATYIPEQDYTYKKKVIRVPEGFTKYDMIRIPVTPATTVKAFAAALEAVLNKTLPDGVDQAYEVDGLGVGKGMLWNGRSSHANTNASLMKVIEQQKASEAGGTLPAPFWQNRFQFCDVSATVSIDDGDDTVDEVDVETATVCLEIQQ

[3] = biological target: AMP-activated protein kinase, AMPK (Homo sapiens) (UniProt P54646+O43741+P54619+Q9UGJ0+Q9Y478+Q13131+Q9UGI9); assay: AMP-dependent Kinase enzyme assay. An in vitro enzyme assay that detects ADP turnover that is directly proportional to AMPK activity. This uses naive AMPK that is activated during the assay with MK-8722; assay type: functional; conditions: 30 µM
[4] = biological target: Sialic acid-binding Ig-like lectin 9 (Homo sapiens) (UniProt Q9Y336); assay: Hs-Siglec9 ALPHAscreen SOP 20170721; conditions: 10 µM
Trypanosoma cruzi = assay: Trypanosoma cruzi phosphomannomutase and mannose-1-phosphate guanylyltransferase assay; assay type: functional; conditions: 10 µM
[5] = biological target: T2, Arginase-2, mitochondrial (Homo sapiens) (UniProt P78540); assay: in vitro enzyme assay to detect the production of urea directly proportional to the activity of Arginase II; assay type: functional; conditions: 33.3 µM; further: in the data most compounds retested in dose-response had high values
T2 sequence (whole entry): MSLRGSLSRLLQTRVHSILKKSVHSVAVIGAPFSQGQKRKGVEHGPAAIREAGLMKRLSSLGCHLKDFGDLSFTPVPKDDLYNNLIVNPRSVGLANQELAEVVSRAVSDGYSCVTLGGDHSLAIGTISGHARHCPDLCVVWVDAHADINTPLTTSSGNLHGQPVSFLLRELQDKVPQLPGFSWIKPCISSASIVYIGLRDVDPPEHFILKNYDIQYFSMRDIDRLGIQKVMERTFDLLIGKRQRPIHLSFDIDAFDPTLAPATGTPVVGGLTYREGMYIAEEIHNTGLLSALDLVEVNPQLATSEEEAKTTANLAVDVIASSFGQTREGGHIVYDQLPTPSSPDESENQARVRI

[6] = biological target: T3, Proteasome subunit beta (Trypanosoma cruzi) (UniProt O96673); assay: Trypanosoma cruzi proteasome chymotrypsin-like activity (TcProtChymo) assay.; further: in the data most compounds retested in dose-response had high values; assay type: functional; conditions: 9.37 µM
T3 sequence (whole entry): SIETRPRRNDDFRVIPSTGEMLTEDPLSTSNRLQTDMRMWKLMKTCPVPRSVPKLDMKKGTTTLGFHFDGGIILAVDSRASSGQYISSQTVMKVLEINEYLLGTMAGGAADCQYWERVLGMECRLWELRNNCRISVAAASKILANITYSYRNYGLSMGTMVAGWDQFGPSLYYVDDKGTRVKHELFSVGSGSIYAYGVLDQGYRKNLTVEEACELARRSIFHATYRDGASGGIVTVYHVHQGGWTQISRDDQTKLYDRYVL

Homo sapiens = species: Homo sapiens; assay: To identify inhibition of the IFN signalling (Jak-Stat) pathway via expression of an eGFP reporter gene under the control of an IFN-stimulated response element (ISRE) containing MxA promoter.; assay type: functional; conditions: 30 µM
[7] = biological target: T4, Tyrosyl-tRNA synthetase, putative (Trypanosoma cruzi (strain CL Brener)) (UniProt Q4DSP6); assay: Trypanosoma cruzi tyrosyl tRNA synthetase (TcYRS) _High Tyrosine SOP; assay type: functional; conditions: 30 µM; further: in the data most compounds retested in dose-response had high values
T4 sequence (whole entry): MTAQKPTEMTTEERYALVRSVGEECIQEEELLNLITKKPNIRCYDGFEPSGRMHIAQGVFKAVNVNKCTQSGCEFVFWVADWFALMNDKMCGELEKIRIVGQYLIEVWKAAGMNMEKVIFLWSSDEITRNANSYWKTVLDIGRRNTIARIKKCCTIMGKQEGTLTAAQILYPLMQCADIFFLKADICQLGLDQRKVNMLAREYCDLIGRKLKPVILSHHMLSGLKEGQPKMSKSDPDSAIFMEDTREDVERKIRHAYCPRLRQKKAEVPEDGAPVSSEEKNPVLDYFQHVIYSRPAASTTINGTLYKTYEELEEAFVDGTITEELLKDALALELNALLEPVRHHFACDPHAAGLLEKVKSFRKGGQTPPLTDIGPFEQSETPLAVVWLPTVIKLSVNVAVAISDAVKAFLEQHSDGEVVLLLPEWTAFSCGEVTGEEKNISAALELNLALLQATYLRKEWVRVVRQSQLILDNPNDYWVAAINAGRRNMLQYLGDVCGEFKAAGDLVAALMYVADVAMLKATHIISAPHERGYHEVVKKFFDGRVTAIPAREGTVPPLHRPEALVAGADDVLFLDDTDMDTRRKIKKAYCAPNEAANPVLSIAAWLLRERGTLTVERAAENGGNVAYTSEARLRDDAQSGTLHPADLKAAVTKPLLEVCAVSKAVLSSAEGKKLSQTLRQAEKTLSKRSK

[8] = biological target: T4, Tyrosyl-tRNA synthetase, putative (Trypanosoma cruzi (strain CL Brener)); assay: Trypanosoma cruzi tyrosyl tRNA synthetase (TcYRS) SOP; assay type: functional; conditions: 30 µM
[9] = biological target: Chromo domain-containing protein 1 (Saccharomyces cerevisiae (strain ATCC 204508 / S288c) (Baker's yeast)) (UniProt P32657); assay: ScCHD-1 Enzyme Inhibition Assay; assay type: functional; conditions: 30 µM; further: in the data most compounds retested in dose-response had high values
Chromo domain-containing protein 1 (Saccharomyces cerevisiae (strain ATCC 204508 / S288c) (Baker's yeast)), sequence (P32657 whole entry, the tested form may be a part): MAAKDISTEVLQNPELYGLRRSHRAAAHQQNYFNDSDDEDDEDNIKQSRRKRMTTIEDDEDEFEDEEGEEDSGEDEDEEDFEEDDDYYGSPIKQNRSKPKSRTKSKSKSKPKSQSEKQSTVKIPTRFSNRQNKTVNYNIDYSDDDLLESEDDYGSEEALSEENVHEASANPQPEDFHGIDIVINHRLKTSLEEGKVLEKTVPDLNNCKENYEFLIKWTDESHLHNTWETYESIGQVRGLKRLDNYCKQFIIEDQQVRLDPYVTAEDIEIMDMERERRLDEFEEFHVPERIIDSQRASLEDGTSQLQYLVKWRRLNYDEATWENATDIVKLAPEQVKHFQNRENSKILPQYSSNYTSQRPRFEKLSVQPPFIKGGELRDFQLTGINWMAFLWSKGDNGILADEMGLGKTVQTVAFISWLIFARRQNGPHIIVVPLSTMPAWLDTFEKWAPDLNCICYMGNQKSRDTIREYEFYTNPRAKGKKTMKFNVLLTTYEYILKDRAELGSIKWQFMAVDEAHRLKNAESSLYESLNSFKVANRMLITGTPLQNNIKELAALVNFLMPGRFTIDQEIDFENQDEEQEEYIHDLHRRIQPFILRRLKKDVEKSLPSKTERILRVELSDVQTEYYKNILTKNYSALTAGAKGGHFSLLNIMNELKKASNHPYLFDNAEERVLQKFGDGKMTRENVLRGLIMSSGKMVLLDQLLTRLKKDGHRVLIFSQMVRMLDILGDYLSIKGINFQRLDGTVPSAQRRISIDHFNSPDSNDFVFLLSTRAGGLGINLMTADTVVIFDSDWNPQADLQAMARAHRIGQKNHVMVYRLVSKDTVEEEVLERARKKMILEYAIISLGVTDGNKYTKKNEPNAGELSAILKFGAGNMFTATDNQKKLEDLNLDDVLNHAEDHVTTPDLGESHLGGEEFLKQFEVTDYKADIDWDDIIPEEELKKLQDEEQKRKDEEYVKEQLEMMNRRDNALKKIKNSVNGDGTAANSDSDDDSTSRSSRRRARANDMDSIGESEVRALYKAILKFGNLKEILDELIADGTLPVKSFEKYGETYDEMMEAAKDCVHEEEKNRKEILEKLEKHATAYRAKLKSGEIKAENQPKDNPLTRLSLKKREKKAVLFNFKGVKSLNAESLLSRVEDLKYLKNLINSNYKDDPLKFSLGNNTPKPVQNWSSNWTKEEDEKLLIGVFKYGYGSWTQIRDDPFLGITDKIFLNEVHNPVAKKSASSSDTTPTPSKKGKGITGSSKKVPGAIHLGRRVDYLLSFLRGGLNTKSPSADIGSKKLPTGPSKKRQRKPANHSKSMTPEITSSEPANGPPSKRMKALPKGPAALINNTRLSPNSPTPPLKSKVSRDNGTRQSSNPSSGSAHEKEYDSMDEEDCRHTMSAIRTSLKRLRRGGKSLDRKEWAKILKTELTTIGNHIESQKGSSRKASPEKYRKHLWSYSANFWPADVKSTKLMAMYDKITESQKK

Sialic acid-binding Ig-like lectin 9 (Homo sapiens), sequence (Q9Y336 whole entry): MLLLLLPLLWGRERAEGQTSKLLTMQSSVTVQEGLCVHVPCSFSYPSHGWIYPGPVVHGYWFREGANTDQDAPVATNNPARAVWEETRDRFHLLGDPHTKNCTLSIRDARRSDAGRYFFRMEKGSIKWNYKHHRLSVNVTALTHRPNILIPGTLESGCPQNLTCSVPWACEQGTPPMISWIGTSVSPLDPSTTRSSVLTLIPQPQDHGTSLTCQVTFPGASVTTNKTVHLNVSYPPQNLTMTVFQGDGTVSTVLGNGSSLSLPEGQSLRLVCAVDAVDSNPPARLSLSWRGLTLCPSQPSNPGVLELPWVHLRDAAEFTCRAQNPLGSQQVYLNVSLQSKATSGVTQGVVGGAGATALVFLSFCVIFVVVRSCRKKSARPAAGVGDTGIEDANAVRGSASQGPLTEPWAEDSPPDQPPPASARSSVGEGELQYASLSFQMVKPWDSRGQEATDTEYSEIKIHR
Protein translocase subunit SecA (Escherichia coli (strain K12)), sequence (P10408 whole entry): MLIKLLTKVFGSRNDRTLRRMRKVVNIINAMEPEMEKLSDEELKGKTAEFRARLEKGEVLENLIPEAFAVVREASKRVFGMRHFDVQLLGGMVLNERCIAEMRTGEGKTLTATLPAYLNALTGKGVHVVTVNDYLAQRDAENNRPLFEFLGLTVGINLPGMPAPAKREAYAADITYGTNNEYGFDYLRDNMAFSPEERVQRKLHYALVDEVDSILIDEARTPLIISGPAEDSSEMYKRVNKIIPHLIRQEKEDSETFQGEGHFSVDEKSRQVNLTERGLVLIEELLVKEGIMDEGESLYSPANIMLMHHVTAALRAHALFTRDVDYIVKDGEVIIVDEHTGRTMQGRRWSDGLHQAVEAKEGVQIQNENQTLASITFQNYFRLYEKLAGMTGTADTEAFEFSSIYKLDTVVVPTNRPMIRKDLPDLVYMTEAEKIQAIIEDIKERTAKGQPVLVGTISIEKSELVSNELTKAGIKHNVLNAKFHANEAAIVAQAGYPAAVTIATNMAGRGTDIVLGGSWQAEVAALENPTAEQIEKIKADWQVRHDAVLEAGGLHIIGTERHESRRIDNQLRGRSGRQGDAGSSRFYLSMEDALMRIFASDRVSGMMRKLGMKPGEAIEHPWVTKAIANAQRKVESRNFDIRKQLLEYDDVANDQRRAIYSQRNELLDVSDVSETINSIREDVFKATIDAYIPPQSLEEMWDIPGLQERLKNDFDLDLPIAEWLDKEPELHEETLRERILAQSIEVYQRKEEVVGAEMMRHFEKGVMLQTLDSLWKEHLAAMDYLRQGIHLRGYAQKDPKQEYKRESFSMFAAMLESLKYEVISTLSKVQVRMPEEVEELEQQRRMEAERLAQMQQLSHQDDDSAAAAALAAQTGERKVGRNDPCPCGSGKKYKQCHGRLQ

SMILES	Percent Effect [1] [%]	Percent Effect [2] [%]	Percent Effect [3] [%]	Percent Effect [4] [%]	Percent Effect (Trypanosoma cruzi) [%]	Percent Effect [5] [%]	Percent Effect [6] [%]	Percent Effect (Homo sapiens) [%]	Percent Effect [7] [%]	Percent Effect [8] [%]	Percent Effect [9] [%]
COc1ccnc(N2CCN(C(=O)NCc3ccc(C)s3)CC2)n1	-4.33	15.6	6.59	2.69	4.6	1.47	5.42	-2.65	5.71	18.8	-0.255
COc1ccc(CC(=O)N(C)Cc2nnc3ccccn23)cc1	-4.71	26	2.72	-2.77	3.62	-6.53	17.1	12.6	8.57	25.9	77.9
CC(C)COCC(NC(=O)c1cccnc1)c1ccco1 (stereo not drawn)	-5.15	10.8	-37.5	3.03	0.0943	-4.01	-0.54	16.3	9.36	11.1	-5.14
CCc1cnc(N2CCC(=O)N(CC3CC3)C(C(C)C)C2)nc1 (stereo not drawn)	3.49	13.5	-2.35	11.8	-0.965	4.29	8.62	29.3	3.7	12.2	-1.36
CC(C)Oc1cc(N2CCC(N3CCC(O)CC3)CC2)nc(N)n1	0.0362	8.11	-10	8.23	4.63	-0.476	11	12.1	8.99	17.1	-4.42
CNC(=O)c1nc2c(s1)CCN(C(=O)c1cccnc1)CC2	2.24	0	4.01	3.91	-3.67	-50.4	3.42	3.61	3.12	5	-2.25
CCS(=O)(=O)N(C)c1ccc(C(=O)N2CCCC(C)C2)cc1 (stereo not drawn)	-2.45	4.17	-4.69	15.7	3.4	0.883	0.351	4.06	-1.05	5.13	-1.93
COc1ccccc1CN(C)C(=O)c1cc(CN2CCC(O)CC2)on1	-4.25	2.74	26.1	19.3	3.53	18.6	12.8	-1.57	6.45	20	100

— ChEMBL document CHEMBL3988442, “University of Dundee, Small-Polar-MMV Screening Library” (2021)
